ELG1 repair inh – blocks ELG1-dependent DNA repair in HEK293T cells; HEK293T ELG1-luciferase reporter, luminescence, 16 h; DNA damage induced by 5-fluorouridine; Potency, µM (top dose mostly 46.1 µM), without a hit: at the highest dose activity change, negative = inhibition, usual class: inhibitors; actives 2.3% (n = 330,000); note: potency is the fitted concentration of half-maximal effect; nearly all actives have a fitted effect of over 55% in size
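Quantitative HTS, concentration-response format. 2,000 cells/well co-treated with 5-fluorouridine and compound, 16 hr in 5% CO2 at 37 °C; ONE-Glo luminescence read after 30 min.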
TDP1 cell CPT – growth inhibition of DT40 Tdp1-/-;hTDP1 cells with camptothecin (screen for TDP1 inhibitors). actives 12% (n = 420,000). AID 686979. chicken DT40 Tdp1-/-;hTDP1 cells + 20 nM CPT, ATP luminescence, 48 h. Potency, µM (highest dose often 46.2 µM), for the others: at the top dose activity change, negative = growth inhibition, most hits filed as inhibitors; note: potency is the fitted concentration of half-maximal effect; nearly all actives have a fitted effect of over 55% in size
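Cell growth measured by CellTiter-Glo luminescence after a minimum 48 h, 37 C compound exposure with 20 nM CPT in Tdp1-knockout DT40 cells stably expressing hTDP1, seeded 400/well; qHTS titration format.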
HT1080 IDH1KD tx – toxicity to HT-1080 IDH1 knockdown cells (counter line); AID 686971; Potency, µM (highest dose often 46.1 µM), for inactives: at the top dose activity, negative = toxicity, actives largely listed as cytotoxic; HT-1080 IDH1 knockdown viability, ATP luminescence, 48 h; actives 2% (n = 360,000);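 note: potency is the fitted concentration of half-maximal effect; 0% = DMSO wells and -100% = cell-free medium wells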
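Viability of IDH1-knockdown HT-1080 fibrosarcoma cells was assessed by CellTiter-Glo after 48 h at 37 °C with titrated compound; concentration-effect curves were classified by fit quality and response size.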
HT1080NT lethal – kills 2HG-producing HT-1080-NT fibrosarcoma cells; HT-1080-NT fibrosarcoma viability, CellTiter-Glo ATP luminescence, 48 h; Potency, µM (titrated, usually from 46.1 µM), for inactives: at the highest dose activity, negative = less viability, hits mostly cytotoxic; actives 1.6% (n = 360,000);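 note: NT is the 2HG producing partner of a matched IDH1 knockdown line; potency is the fitted concentration of half-maximal effect; 0% = DMSO-treated cells and -100% = media-only wells without cells; nearly all actives have a fitted effect of over 55% in size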
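Fibrosarcoma NT cells, 750 per well in 5% FBS RPMI, were exposed to compound for 48 hours. Viability: CellTiter-Glo luminescence.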
IL-1B inflam inh – inflammasome signaling inhibition, IL-1 beta readout. THP-1 LPS/ATP IL-1B secretion, AlphaLISA, 16 h; hits give low values. actives 4.7% (n = 360,000). activity change, % at 57.5 µM; in the data active = activity change below about -50%; inconclusive = mostly about -30% to -49%
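Secreted IL-1B measured by AlphaLISA bead assay after 16 h compound exposure of THP-1 cells; compounds (final up to 57.5 uM) added 1 h before LPS (250 ng/mL) and ATP (1.25 mM) stimulation; lower signal means less secretion.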
DT40 TDP1 no CPT – qHTS for Inhibitors of human tyrosyl-DNA phosphodiesterase 1 (TDP1): qHTS in cells in absence of CPT | DT40 Tdp1-/- hTDP1 cells, no CPT, ATP luminescence, 48 h | AID 686978, 2013 | Potency, µM (doses to about 46.2 µM), without a hit: at the top dose activity change, negative = growth inhibition, most hits filed as inhibitors | actives 15% (n = 420,000); note: potency is the fitted concentration of half-maximal effect; nearly all actives have a fitted effect of over 55% in size
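Readout: luminescence from CellTiter-Glo after 30 min in the dark at RT. Cells: DT40 Tdp1-/- with stable hTDP1, 400/well. Exposure: compounds alone, ≥48 hr, 37 °C.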
The depositor's hits bear a star; ? = inconclusive; . = no result given; [ ] = dose if it differs, or a comment. This is a sample that favours compounds with a hit; in the whole collection about 19% have one here. Unless noted, calls come from the whole dose curve; as a rule, active = well fitted curve in the direction sought with a large enough effect; inconclusive = small, poorly fitted or top-dose-only effect, or another doubt; inactive = no such curve, though single readings can be large; an effect the other way counts as inactive or inconclusive. Unless noted, % is set by controls: 0 for no effect and ±100 for the full control effect.

SMILES	ELG1 repair inh	TDP1 cell CPT	HT1080 IDH1KD tx	HT1080NT lethal	IL-1B inflam inh	DT40 TDP1 no CPT
NC(Cc1ccc(Cl)cc1)c1csc(Nc2nccc(C(F)(F)F)n2)n1 (centres undefined)	.	?	23.1µM*	16.4µM*	-56.0*	?
COc1ccc2[nH]c(=O)c(CN(CCN3CCCC3)C(=O)Nc3ccccc3Cl)cc2c1	?	?	-0.7%	-17.2%	-10.5	?
O=C(NCc1ccccc1F)C(c1ccccc1)c1ccccc1	-10.1%	-9.3%	12.3%	10.3%	?	-6.1%
CC(C)Oc1ccccc1NC(=O)CSc1nc2ccccc2c(=O)n1C	?	20.6µM*	?	-2.2%	-0.8	?
COc1cc(COCC(O)CN2C(C)CCCC2C)cc(OC)c1OC (centres undefined)	5.1%	-7.3%	-4.8%	-6.4%	-0.8	24.1%
CCc1nc2ccc(C(=O)N(CC)CCN(C)C)cn2c1N(C)Cc1nccs1	.	-4.7%	-1.1%	6.4%	-17.3	-1.7%
CC(C)(C)c1ccc(OCC(=O)NC(Cc2c[nH]c3ccccc23)C(=O)O)cc1 (centres undefined)	.	7.1%	.	.	.	-1.9%
COc1ccc(NC(=O)c2cc3c(CO)cnc(C)c3oc2=Nc2cccc(C)c2)c(OC)c1	-23.9%	?	23.2%	-5.5%	150.3	4.11µM*
Clc1ccc(-c2nnc(CCc3ccccc3)o2)c(Cl)c1	?	-1.7%	-2.6%	-3.5%	3.9	-10.0%
CCc1nnc(NC(=O)c2ccc(S(=O)(=O)N(CC)Cc3ccccc3)cc2)o1	-13.9%	11.6µM*	?	-22.1%	20.8	7.31µM*
CC(=O)c1cccc(-c2ccnc3c2CC(C(=O)Nc2cccc(N(C)C)c2)O3)c1 (centres undefined)	.	?	?	?	-12.1	?
Cc1ccc2nc(-c3ccco3)c(CC(C)(C)C)n2c1	.	10.3µM*	8.4%	-1.6%	11.7	9.2µM*
CCN(CC)CCOC(=O)c1ccc(NC(=O)c2cc3cccc(OC)c3oc2=O)cc1	.	20.6µM*	.	.	.	?
COc1ccc2[nH]c3c(c2c1)CCN1C(=O)C(CC(=O)NCc2ccco2)C[C@H](C(=O)N2CCOCC2)[C@@]31CCC1CCCC1 (some centres undefined)	2.9%	?	-2.9%	-1.0%	-19.4	?
FC(F)(F)c1ccccc1Cc1c(C2CCCCC2)nc2c3ccccc3ccn12	.	?	?	-25.3%	-27.4	?
COc1ccc(NC(=O)N2CCOCC2)cc1OC	6.8%	5.7%	16.7%	8.2%	7.8	2.8%
O=C1NC[C@@H](Cc2ccc(O)cc2)N(CCc2cccc3ccccc23)C1=O	?	-2.0%	3.2%	6.9%	-21.4	-12.8%
COc1cccc(C2CC(c3cccs3)=NN2C(=O)CSc2nc3ccccc3s2)c1OC (centres undefined)	-16.6%	14.6µM*	2.2%	10.1%	0.0	13µM*
CCOc1ccc(C(=S)NC2CCCCC2)cc1OCC	5.2%	?	-3.6%	-0.6%	-0.6	4.61µM*
CC(C)N(Cc1ccccc1)C(=O)C1CCCN(c2ncnc3onc(-c4ccc(F)cc4)c23)C1 (centres undefined)	.	7.31µM*	.	.	.	5.17µM*
NC(=O)c1nsc(C(=O)N(CC(=O)NC2CCCC2)Cc2ccc3c(c2)OCO3)c1N	-18.1%	-0.5%	-9.0%	-6.4%	-6.0	?
CCOC(=O)c1c(NC(=S)NC(=O)c2ccc(Cn3cc(Cl)cn3)o2)sc2c1CCC(C)C2 (centres undefined)	-4.6%	13µM*	-3.8%	1.7%	5.6	8.2µM*
Cc1nc(-n2[nH]c3c(c2=O)CCCC3)[nH]c(=O)c1Cc1ccccc1	?	2.91µM*	?	?	-105.9*	3.26µM*
CSc1ccccc1-c1nnc(NC(=O)Cc2ccccc2)o1	-6.8%	?	-22.7%	-27.3%	-19.0	-29.8%
Cc1ccccc1S(=O)(=O)N1C[C@H]2CON(C)[C@H]2C[C@H]1c1cccc(Oc2ccccc2)c1	.	?	-29.6%	-8.3%	34.0	18.4µM*
SMILES	ELG1 repair inh	TDP1 cell CPT	HT1080 IDH1KD tx	HT1080NT lethal	IL-1B inflam inh	DT40 TDP1 no CPT
COC(=O)c1c(SC)nc2ccccc2c1OCc1cc(C)ccc1C	.	-19.7%	.	.	.	?
CCCCn1c(-c2cccs2)nc2nc3ccccc3nc21	?	?	11.4%	0.0%	4.8	23.1µM*
COc1ccccc1NC(=O)Nc1nnc(CC(=O)Nc2ccccc2C)s1	9.6%	?	-15.6%	-7.7%	7.8	?
COCCNC(=S)N(C)[C@H]1C[C@H]2c3cc(-c4ccccc4)ccc3CCN2C(=O)[C@H]1[C@H](C)O	.	?	-8.7%	0.6%	4.1	9.2µM*
COc1ccccc1-c1cc(C(F)(F)F)nc(S(C)(=O)=O)n1	?	3.66µM*	18.4µM*	?	-109.0*	5.8µM*
OCCO	14.5%	3.8%	5.6%	0.2%	-5.9	12.2%
CCOC(=O)c1c(CC(C)C)csc1NC(=O)COC(=O)C1=NNC(=O)CC1	6.0%	-25.4%	10.3%	12.1%	11.3	-29.4%
Cc1nn2c(NCc3ccccn3)c3c(nc2c1-c1ccccc1)CCC3	10.3µM*	2.59µM*	-28.9%	-12.8%	.	4.61µM*
CCNC(=O)COC(=O)/C=C/c1cccc(F)c1	1.5%	-24.9%	23.5%	12.4%	-9.3	-12.8%
Cc1sc2nc(CN3CCCC3)nc(N3CCN(S(=O)(=O)c4cccc(F)c4)CC3)c2c1C	1.6%	?	-14.0%	-21.6%	-25.2	?
COc1ccc(-c2noc(CCC(=O)NCc3cc(Br)ccc3OC)n2)cc1	.	?	-6.8%	-9.7%	-89.6*	18.4µM*
COc1cccc(CNC(=O)c2ccc(N3CCOCC3)c([N+](=O)[O-])c2)c1	0.2%	-25.3%	-17.5%	9.7%	-12.4	-17.9%
COc1ccc(C(=O)N/N=C\C(C)=C\c2ccccc2)cc1OC	.	?	-5.0%	-7.9%	-94.4*	16.4µM*
CCOC(=O)C1=C(CN2CCN(C(=O)c3ccco3)CC2)NC(=O)NC1c1ccc(OC)cc1 (centres undefined)	0.7%	-24.2%	0.0%	-1.2%	-13.2	-28.9%
